Test results taken from PubChem BioAssay (NCI).
Compounds without any hit were thinned out: in the full panel of roughly 83,000, 20% have a hit.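 Method: cells in 96-well plates; compound added at one concentration; 48 h incubation; percent growth measured; values under 10 scored active.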 Activity calls are given as the source filed them.

Columns and labels:
Experiment in all cases: NCI-60 one-dose screen, 48 h (100 = growth as untreated, 0 = no growth, -100 = all killed)
Conditions in all cases: 10 µM unless noted
HCT-15 colon = test system: HCT-15 colon
HT29 colon = test system: HT29 colon
SNB-75 CNS = test system: SNB-75 CNS
SNB-19 CNS = test system: SNB-19 CNS
U251 CNS = test system: U251 CNS
PC-3 prostate = test system: PC-3 prostate
SK-MEL-5 melanoma = test system: SK-MEL-5 melanoma
UACC-62 melanoma = test system: UACC-62 melanoma
LOX IMVI melanoma = test system: LOX IMVI melanoma
SK-MEL-28 melanoma = test system: SK-MEL-28 melanoma
SK-MEL-2 melanoma = test system: SK-MEL-2 melanoma
EKVX NSCLC = test system: EKVX NSCLC
SN12C renal = test system: SN12C renal
UO-31 renal = test system: UO-31 renal
TK-10 renal = test system: TK-10 renal
ACHN renal = test system: ACHN renal
CAKI-1 renal = test system: CAKI-1 renal
A498 renal = test system: A498 renal
CCRF-CEM leukemia = test system: CCRF-CEM leukemia
MOLT-4 leukemia = test system: MOLT-4 leukemia

Measured: growth

COc1ccc2c(c1)CC[C@@H]1[C@@H]2CC[C@]2(C)c3c(cc(C#N)c4c3sc3ccccc34)C[C@@H]12
inactive: HCT-15 colon 104% | HT29 colon 100% | SNB-75 CNS 86% | SNB-19 CNS 104% | U251 CNS 104% | PC-3 prostate 85.5% | SK-MEL-5 melanoma 95.9% | UACC-62 melanoma 99.5% | LOX IMVI melanoma 96.8% | SK-MEL-28 melanoma 110% | SK-MEL-2 melanoma 109% | EKVX NSCLC 103% | SN12C renal 104% | UO-31 renal 85% | TK-10 renal 107% | ACHN renal 105% | CAKI-1 renal 103% | A498 renal 109% | CCRF-CEM leukemia 82.3% | MOLT-4 leukemia 92.1%

O=Nc1ccc(NC(=O)Nc2ccc([N+](=O)[O-])cc2)cc1
inactive: HCT-15 colon 83.2% | HT29 colon 100% | SNB-75 CNS 96.4% | SNB-19 CNS 107% | U251 CNS 92.5% | PC-3 prostate 72.2% | SK-MEL-5 melanoma 86.7% | UACC-62 melanoma 76.9% | LOX IMVI melanoma 88.8% | SK-MEL-28 melanoma 108% | SK-MEL-2 melanoma 116% | EKVX NSCLC 96% | SN12C renal 94.9% | UO-31 renal 85.8% | TK-10 renal 99.7% | ACHN renal 94.7% | CAKI-1 renal 97.1% | A498 renal 84% | CCRF-CEM leukemia 68.4% | MOLT-4 leukemia 88.6%

CC(C)(C)OC(=O)CN1CCc2c(sc3ncnc(N4CCN(c5ccc(F)cc5)CC4)c23)C1
inactive: HCT-15 colon 96.6% | HT29 colon 98.7% | SNB-75 CNS 82.6% | SNB-19 CNS 88% | U251 CNS 85.5% | PC-3 prostate 69.2% | SK-MEL-5 melanoma 92% | UACC-62 melanoma 68.4% | LOX IMVI melanoma 96.7% | SK-MEL-28 melanoma 92.5% | SK-MEL-2 melanoma 92.1% | EKVX NSCLC 95.5% | SN12C renal 91.6% | UO-31 renal 51.7% | TK-10 renal 100% | ACHN renal 85.7% | CAKI-1 renal 80.6% | A498 renal 68.7% | CCRF-CEM leukemia 59.2% | MOLT-4 leukemia 53.4%

CCOC(=O)c1c(C)nc2ccccc2c1/C=C/c1ccc(F)cc1
inactive: HCT-15 colon 68.1% | HT29 colon 75.5% | SNB-75 CNS 86.5% | SNB-19 CNS 76.9% | U251 CNS 75.5% | PC-3 prostate 67.3% | SK-MEL-5 melanoma 16.7% | UACC-62 melanoma 49.7% | LOX IMVI melanoma 74.1% | SK-MEL-28 melanoma 101% | SK-MEL-2 melanoma 75.2% | EKVX NSCLC 60.3% | SN12C renal 77.1% | UO-31 renal 62.8% | TK-10 renal 82.3% | ACHN renal 75.5% | CAKI-1 renal 67.7% | A498 renal 75.4% | CCRF-CEM leukemia 67.8% | MOLT-4 leukemia 42.8%

COc1ccc(Cl)cc1Nc1nc(C(F)(F)F)ccc1C(=O)N/N=C/c1ccc([N+](=O)[O-])cc1
active: HCT-15 colon 3.38% | HT29 colon 2.62% | U251 CNS -27% | PC-3 prostate -5.64% | SK-MEL-5 melanoma -17.7% | LOX IMVI melanoma -32.8% | SK-MEL-2 melanoma -8.38% | EKVX NSCLC 0.805% | SN12C renal 5.05% | UO-31 renal -1.49% | ACHN renal -9.86% | CAKI-1 renal 4.56% | A498 renal 3.24% | CCRF-CEM leukemia 9.15% | MOLT-4 leukemia 2.93%
inactive: SNB-75 CNS 29.5% | SNB-19 CNS 22.9% | UACC-62 melanoma 17.3% | SK-MEL-28 melanoma 22.8% | TK-10 renal 10.5%

CCOC(=O)c1ccc[nH]1
inactive: HCT-15 colon 93.9% | HT29 colon 106% | SNB-75 CNS 84.2% | SNB-19 CNS 99.4% | U251 CNS 96.6% | PC-3 prostate 91.8% | SK-MEL-5 melanoma 98.4% | UACC-62 melanoma 103% | LOX IMVI melanoma 94.1% | SK-MEL-28 melanoma 115% | SK-MEL-2 melanoma 99.3% | EKVX NSCLC 97.1% | SN12C renal 105% | UO-31 renal 91.8% | TK-10 renal 98.3% | ACHN renal 90.4% | CAKI-1 renal 74.3% | A498 renal 101% | CCRF-CEM leukemia 92.1% | MOLT-4 leukemia 102%

COC(=O)[C@@]12CC=C(C)[C@]3(C[C@H](c4ccoc4)OC3=O)[C@H]1C=C[C@@H](O)[C@@]2(O)C(=O)OC
inactive: HCT-15 colon 108% | HT29 colon 84.7% | SNB-75 CNS 88.9% | SNB-19 CNS 105% | U251 CNS 97.9% | PC-3 prostate 95.6% | SK-MEL-5 melanoma 107% | UACC-62 melanoma 92.8% | LOX IMVI melanoma 97.5% | SK-MEL-28 melanoma 105% | SK-MEL-2 melanoma 84.6% | EKVX NSCLC 94.7% | SN12C renal 104% | UO-31 renal 82.7% | TK-10 renal 80.3% | ACHN renal 105% | CAKI-1 renal 85.1% | A498 renal 109% | CCRF-CEM leukemia 111% | MOLT-4 leukemia 106%

CCN(CCNc1ccc(C)c2sc3cc(Cl)ccc3c(=O)c12)CC(C)(C)O
active: UACC-62 melanoma -60.1% | SK-MEL-28 melanoma -33%
inactive: HCT-15 colon 17.5% | HT29 colon 21.7% | SNB-75 CNS 68.5% | SNB-19 CNS 71% | U251 CNS 46.3% | PC-3 prostate 81.2% | SK-MEL-5 melanoma 63.4% | LOX IMVI melanoma 41.8% | SK-MEL-2 melanoma 56.6% | EKVX NSCLC 82% | SN12C renal 71.5% | UO-31 renal 50.5% | TK-10 renal 75.7% | ACHN renal 69.3% | CAKI-1 renal 55.8% | A498 renal 75.5% | CCRF-CEM leukemia 79.5% | MOLT-4 leukemia 70.5%

CCSc1ccnc(N)n1
inactive: HCT-15 colon 102% | HT29 colon 113% | SNB-75 CNS 95.2% | SNB-19 CNS 103% | U251 CNS 105% | PC-3 prostate 96% | SK-MEL-5 melanoma 107% | UACC-62 melanoma 99% | LOX IMVI melanoma 99.9% | SK-MEL-28 melanoma 114% | SK-MEL-2 melanoma 106% | EKVX NSCLC 104% | SN12C renal 106% | UO-31 renal 97.7% | TK-10 renal 101% | ACHN renal 96.8% | CAKI-1 renal 82.1% | A498 renal 98.1% | CCRF-CEM leukemia 97.3% | MOLT-4 leukemia 124%

Nc1ncnc2c1N=C(c1ccc(F)cc1)CC(c1cccc(Nc3ccnc4cc(Cl)ccc34)c1)N2 (stereo not given)
inactive: HCT-15 colon 48.4% | HT29 colon 62.8% | SNB-75 CNS 72.7% | SNB-19 CNS 82% | U251 CNS 66.2% | PC-3 prostate 66.3% | SK-MEL-5 melanoma 72% | UACC-62 melanoma 89.5% | LOX IMVI melanoma 68.2% | SK-MEL-28 melanoma 95.3% | SK-MEL-2 melanoma 89.1% | EKVX NSCLC 64.9% | SN12C renal 79.7% | UO-31 renal 59.6% | TK-10 renal 105% | ACHN renal 96.3% | CAKI-1 renal 70.5% | A498 renal 92.3% | CCRF-CEM leukemia 74.1% | MOLT-4 leukemia 39.6%

N=C(N)c1ccc(-c2ccc(-c3ccccc3)o2)o1
active: HT29 colon 4.83%
inactive: HCT-15 colon 13% | SNB-75 CNS 32.8% | SNB-19 CNS 38.3% | U251 CNS 10.3% | PC-3 prostate 30.4% | SK-MEL-5 melanoma 30.5% | UACC-62 melanoma 61.9% | LOX IMVI melanoma 14.3% | SK-MEL-28 melanoma 69.1% | SK-MEL-2 melanoma 45.1% | EKVX NSCLC 51.9% | SN12C renal 39% | UO-31 renal 41.9% | TK-10 renal 60.5% | ACHN renal 38.5% | CAKI-1 renal 37.4% | A498 renal 48.7% | CCRF-CEM leukemia 15.4% | MOLT-4 leukemia 15.6%

O=c1oc2c(cc1-c1ccccc1)c[n+]([O-])c1ccccc21
inactive: HCT-15 colon 103% | HT29 colon 103% | SNB-75 CNS 93% | SNB-19 CNS 97.9% | U251 CNS 97.9% | PC-3 prostate 97% | SK-MEL-5 melanoma 98.1% | UACC-62 melanoma 97.4% | LOX IMVI melanoma 101% | SK-MEL-28 melanoma 109% | SK-MEL-2 melanoma 109% | EKVX NSCLC 98.1% | SN12C renal 97.2% | UO-31 renal 90.4% | TK-10 renal 107% | ACHN renal 97.3% | CAKI-1 renal 90.6% | A498 renal 105% | CCRF-CEM leukemia 101% | MOLT-4 leukemia 102%

CCOC(=O)CC1CSC(N/N=C/c2ccc(F)c(Br)c2)=N1 (stereo not given)
inactive: HCT-15 colon 101% | HT29 colon 84.8% | SNB-75 CNS 109% | SNB-19 CNS 110% | U251 CNS 94.7% | PC-3 prostate 103% | SK-MEL-5 melanoma 101% | UACC-62 melanoma 103% | LOX IMVI melanoma 101% | SK-MEL-28 melanoma 107% | SK-MEL-2 melanoma 104% | EKVX NSCLC 104% | SN12C renal 114% | UO-31 renal 82.9% | TK-10 renal 102% | ACHN renal 106% | CAKI-1 renal 95.5% | A498 renal 95.7% | CCRF-CEM leukemia 90% | MOLT-4 leukemia 88.5%

Cc1cc2oc(/C=C/c3ccccc3)cc(=O)c2c(C)c1Cl
inactive: HCT-15 colon 95.7% | HT29 colon 107% | SNB-75 CNS 116% | SNB-19 CNS 89.8% | U251 CNS 94.3% | PC-3 prostate 96.7% | SK-MEL-5 melanoma 96% | UACC-62 melanoma 90.5% | LOX IMVI melanoma 109% | SK-MEL-28 melanoma 94.6% | SK-MEL-2 melanoma 103% | EKVX NSCLC 101% | SN12C renal 99.1% | UO-31 renal 94.4% | TK-10 renal 91.6% | ACHN renal 110% | CAKI-1 renal 84.6% | A498 renal 142% | CCRF-CEM leukemia 99.2% | MOLT-4 leukemia 62.6%
